Measurements from PubChem BioAssay (NCI).
The panel holds about 79,000 compounds, 15% with a hit somewhere; the sample as a whole holds those more often. Active and inactive are the calls of the source. Rule as the data show it: active = growth inhibition above about 70%; inactive = the rest.

Assay: NCI Yeast Anticancer Drug Screen. Data for the rad50 strain (AID 155);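 also: 0% = growth of vehicle-only cultures of the same strain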
Conditions: S. cerevisiae rad50 strain growth inhibition; at 50.0 µM; stronger effect = higher value
Method in brief: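 Genetically altered yeast (DNA repair pathway); compound treatment; growth inhibition vs vehicle ctrl.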

| Compound | growth inhibition |
| --- | --- |
| CCCCC/C(C)=C(\C#N)C(=O)OC | -5.4% (inactive) |
| CCOC(=O)CC(C)C(C(=O)OCC)C(=O)OCC (stereo not given) | 1.05% (inactive) |
| CC(=O)c1sc2c(c1OC(=O)c1ccco1)c(=O)n(-c1ccccc1)c(=S)n2-c1ccccc1 | 20.8% (inactive) |
| COc1nc2c(c(O)c(C)c(=O)n2OC2OCC(OC(C)=O)C(OC(C)=O)C2OC(C)=O)c(=O)n1C (stereo not given) | -0.15% (inactive) |
| Cn1c2ccccc2c2oc(CO)cc(=O)c21 | 13.2% (inactive) |
| CCN(C=O)c1ccccc1 | 15.7% (inactive) |
| COc1cc(NC(C)CNC(C)C)c2ncccc2c1 (stereo not given) | -15.7% (inactive) |
| CN(C)C(=O)C(NCCO)c1ccccc1 (stereo not given) | -12.6% (inactive) |
| CCN(CC)CCCNc1ncc(C)c2[nH]c3ccncc3c12 | 2.9% (inactive) |
| C/C=C/C(O)CCCC (stereo not given) | -13.2% (inactive) |
| Cc1ccc(C)c(NC(=O)C(=O)C2C(=O)N(c3ccccc3)N=C2N)c1 (stereo not given) | -38.5% (inactive) |
| Cn1c2cc(Cl)c(Cl)cc2nc2cc3c(cc21)c(Cl)c(=O)c1cc2cc(Cl)c(Cl)cc2cc13 | 31.8% (inactive) |
| COC(=O)c1ccc(SCCC(=O)CNc2nc(N)nc(N)c2[N+](=O)[O-])cc1 | 32.1% (inactive) |
| Cc1cc(Cl)cc(Cl)c1OCC(=O)O | 6.3% (inactive) |
| NC(=O)c1ccccc1O | 13.5% (inactive) |
| C/C(=N/NC(N)=O)C1c2ccccc2Cc2ccccc21 | 18.1% (inactive) |
| O=C(O/N=C(\c1ccccc1)C(Br)c1ccccc1)c1ccccc1 (stereo not given) | -2.75% (inactive) |
| N#CC1(C(c2cccc3ccccc23)c2cccc3ccc4ccccc4c23)CC(=O)OC1=O (stereo not given) | 5.25% (inactive) |
| CCC(C)OC(=S)S.[Cu+2] (stereo not given) | -23.6% (inactive) |
| COc1ccc2[nH]c3c(C)c4c(c(C)c3c2c1)CN(C)CC4 | 3.7% (inactive) |

| Compound | growth inhibition |
| --- | --- |
| COC(=O)[C@H]1C=C[C@H](OC2OC(COC(C)=O)C(OC(C)=O)C(OC(C)=O)C2OC(C)=O)n2c(=O)n(-c3ccccc3)c(=O)n21 (stereo not given in full) | 8.3% (inactive) |
| CCOC(CN=Cc1ccc2c(c1)Sc1ccccc1O2)OCC | 73.1% (active) |
| CCOc1ccc(NC(=O)CC2SC(=Nc3ccc(C)cc3)NC2=O)cc1 (stereo not given) | -12.7% (inactive) |
| CN(C)C(=O)Sc1ccc(O)cc1 | 5.05% (inactive) |
| CC(=O)c1cc2c(cc1C)C(C)(C)CCC2 | 8.45% (inactive) |
| CCOC(=O)C1=C(C)Oc2cc3c(cc2C1c1cc(OC)c(O)c(OC)c1)OCO3 (stereo not given) | 33.8% (inactive) |
| CN(C)NC(=O)Nc1ccc2ccccc2c1 | -39.4% (inactive) |
| Cc1cc(C)c2c(=O)c3c(oc2c1)O[C@@](C)(CO)C[C@@H]3c1ccccc1 | 1.15% (inactive) |
| COc1ccc(-c2cc(C(=O)Nc3cccc(C(F)(F)F)c3)[nH]c(=S)n2)cc1 | -26.2% (inactive) |
| O=C1NC(=O)C2(CCN(Cc3ccccc3)CC2)N1c1ccccc1 | 8.95% (inactive) |
| CC(=O)Oc1c(C)cc2c(c1C)C(C)(C)CN2C(=O)C(C)(C)C | 16.9% (inactive) |
| COC(=O)C(C(C[N+](=O)[O-])c1ccco1)=P(c1ccccc1)(c1ccccc1)c1ccccc1 (stereo not given) | 89.5% (active) |
| Cn1ccc2c([N+](=O)[O-])cccc2c1=O | 4.1% (inactive) |
| CS(=O)(=O)N(CCC#N)c1ccc(C=O)cc1 | 20.4% (inactive) |
| OCC1CCCC1 | 12.3% (inactive) |
| CC1([N+](=O)[O-])COC2(CCCC2)OC1 | 26.4% (inactive) |
| COc1ccccc1NCS(=O)(=O)O | -7.2% (inactive) |
| CCc1ccc2c(c1)C(=O)c1c(c(-c3ccccc3)c3ccccc3c1-c1ccccc1)C2=O | -5.95% (inactive) |
| CNc1ncnc2nc(C)c(C)nc12 | -14.1% (inactive) |
| O=C(c1ccc(O)c(C(=O)O)c1)c1ccc(O)c(C(=O)O)c1 | 10.9% (inactive) |

Assay: NCI Yeast Anticancer Drug Screen. Data for the mec2-1 strain (AID 157)
Conditions: S. cerevisiae mec2-1 strain, at 50.0 µM, stronger effect = higher value
Method in brief: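 Each compound was tested on mec2-1 yeast, a strain altered in DNA damage repair or cell cycle control. Growth inhibition is reported relative to vehicle.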

| Compound | growth inhibition |
| --- | --- |
| CCCCC/C(C)=C(\C#N)C(=O)OC | -29.1% (inactive) |
| CCOC(=O)CC(C)C(C(=O)OCC)C(=O)OCC (stereo not given) | 6.15% (inactive) |
| CC(=O)c1sc2c(c1OC(=O)c1ccco1)c(=O)n(-c1ccccc1)c(=S)n2-c1ccccc1 | 18.2% (inactive) |
| COc1nc2c(c(O)c(C)c(=O)n2OC2OCC(OC(C)=O)C(OC(C)=O)C2OC(C)=O)c(=O)n1C (stereo not given) | -19.4% (inactive) |
| Cn1c2ccccc2c2oc(CO)cc(=O)c21 | 0.4% (inactive) |
| CCN(C=O)c1ccccc1 | -7.55% (inactive) |
| COc1cc(NC(C)CNC(C)C)c2ncccc2c1 (stereo not given) | -4.85% (inactive) |
| CN(C)C(=O)C(NCCO)c1ccccc1 (stereo not given) | -20.4% (inactive) |
| CCN(CC)CCCNc1ncc(C)c2[nH]c3ccncc3c12 | 22.6% (inactive) |
| C/C=C/C(O)CCCC (stereo not given) | -7.15% (inactive) |
| Cc1ccc(C)c(NC(=O)C(=O)C2C(=O)N(c3ccccc3)N=C2N)c1 (stereo not given) | -29.4% (inactive) |
| Cn1c2cc(Cl)c(Cl)cc2nc2cc3c(cc21)c(Cl)c(=O)c1cc2cc(Cl)c(Cl)cc2cc13 | 8.65% (inactive) |
| COC(=O)c1ccc(SCCC(=O)CNc2nc(N)nc(N)c2[N+](=O)[O-])cc1 | -13.3% (inactive) |
| Cc1cc(Cl)cc(Cl)c1OCC(=O)O | -1.35% (inactive) |
| NC(=O)c1ccccc1O | 5.15% (inactive) |
| C/C(=N/NC(N)=O)C1c2ccccc2Cc2ccccc21 | -2.25% (inactive) |
| O=C(O/N=C(\c1ccccc1)C(Br)c1ccccc1)c1ccccc1 (stereo not given) | 10.2% (inactive) |
| N#CC1(C(c2cccc3ccccc23)c2cccc3ccc4ccccc4c23)CC(=O)OC1=O (stereo not given) | -11.4% (inactive) |
| CCC(C)OC(=S)S.[Cu+2] (stereo not given) | 19.4% (inactive) |
| COc1ccc2[nH]c3c(C)c4c(c(C)c3c2c1)CN(C)CC4 | 4.95% (inactive) |

| Compound | growth inhibition |
| --- | --- |
| COC(=O)[C@H]1C=C[C@H](OC2OC(COC(C)=O)C(OC(C)=O)C(OC(C)=O)C2OC(C)=O)n2c(=O)n(-c3ccccc3)c(=O)n21 (stereo not given in full) | 14% (inactive) |
| CCOC(CN=Cc1ccc2c(c1)Sc1ccccc1O2)OCC | 46.1% (inactive) |
| CCOc1ccc(NC(=O)CC2SC(=Nc3ccc(C)cc3)NC2=O)cc1 (stereo not given) | -38.5% (inactive) |
| CN(C)C(=O)Sc1ccc(O)cc1 | -21.6% (inactive) |
| CC(=O)c1cc2c(cc1C)C(C)(C)CCC2 | 14.2% (inactive) |
| CCOC(=O)C1=C(C)Oc2cc3c(cc2C1c1cc(OC)c(O)c(OC)c1)OCO3 (stereo not given) | 1.65% (inactive) |
| CN(C)NC(=O)Nc1ccc2ccccc2c1 | -30.7% (inactive) |
| Cc1cc(C)c2c(=O)c3c(oc2c1)O[C@@](C)(CO)C[C@@H]3c1ccccc1 | 11.2% (inactive) |
| COc1ccc(-c2cc(C(=O)Nc3cccc(C(F)(F)F)c3)[nH]c(=S)n2)cc1 | -7.95% (inactive) |
| O=C1NC(=O)C2(CCN(Cc3ccccc3)CC2)N1c1ccccc1 | 0.1% (inactive) |
| CC(=O)Oc1c(C)cc2c(c1C)C(C)(C)CN2C(=O)C(C)(C)C | -20.2% (inactive) |
| COC(=O)C(C(C[N+](=O)[O-])c1ccco1)=P(c1ccccc1)(c1ccccc1)c1ccccc1 (stereo not given) | 5.25% (inactive) |
| Cn1ccc2c([N+](=O)[O-])cccc2c1=O | 2% (inactive) |
| CS(=O)(=O)N(CCC#N)c1ccc(C=O)cc1 | -24.7% (inactive) |
| OCC1CCCC1 | -18.4% (inactive) |
| CC1([N+](=O)[O-])COC2(CCCC2)OC1 | 12.2% (inactive) |
| COc1ccccc1NCS(=O)(=O)O | -2.5% (inactive) |
| CCc1ccc2c(c1)C(=O)c1c(c(-c3ccccc3)c3ccccc3c1-c1ccccc1)C2=O | -4.5% (inactive) |
| CNc1ncnc2nc(C)c(C)nc12 | 35.6% (inactive) |
| O=C(c1ccc(O)c(C(=O)O)c1)c1ccc(O)c(C(=O)O)c1 | -13.9% (inactive) |
